# PubChem BioAssay
# Test system: Chordin-like protein 2 (CHRDL2)
# Experiment: compounds binding chordin-like 2 – biochemical, small-molecule microarray, 635 nm fluorescence, primary screen (AID 1126);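 note: printed compound slides probed with Chrdl2 protein at 4 µg/mL for 1 h at 4 C; score merges 667 nm emission intensity with signal to noise over three replicate slides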
# Settings: fluorescence 635 nm, higher = more signal
row,SMILES,composite z-score
1,CCC[C@@H]1C=C(C(=O)OCC)[C@H](c2ccccc2)N1S(=O)(=O)c1ccc(C)cc1,0.0538
2,COCCOC(=O)N1C(=O)[C@@]2(c3cc(C#CCC(C(=O)OC)C(=O)OC)ccc31)[C@H](c1ccc(OCCO)cc1)N1[C@H](c3ccccc3)[C@H](c3ccccc3)OC(=O)[C@H]1[C@@H]2C(=O)N1CCCCCCC1,1.3
3,CCOC(=O)C[C@H]1[C@H](OC(=O)c2ccc(-c3ccccc3)cc2)[C@@H](NC(=O)CC(C)C)c2cc(OCCCO)ccc2N1C(=O)Cc1ccc(OC)cc1,-0.213
4,COCCOC(=O)N1C(=O)[C@@]2(c3cc(C#CCC(C(=O)OC)C(=O)OC)ccc31)[C@H](C(N)=O)[C@H]1C(=O)O[C@H](c3ccccc3)[C@H](c3ccccc3)N1[C@@H]2c1ccc(OCCO)cc1,0.519
5,C=CCC(OC(C)=O)[C@@H]1[C@@H](N(Cc2ccc(-c3cccc(C(F)(F)F)c3)o2)C(=O)c2cccc3ccccc23)c2cc(OCCCO)ccc2N1C(=O)c1ccc2ccccc2c1 (some centres undefined),0.31
6,COC(=O)[C@@]1(Cc2ccccc2)[C@H]2c3cc(C(=O)N4CCCC4)n(Cc4ccc(C(F)(F)F)nc4)c3C[C@H]2CN1C(=O)c1ccccc1,-0.873
7,C=CC[C@@]1(C(=O)O)N=C(c2ccc(OCCCO)cc2)O[C@@H]1c1ccccc1CN=[N+]=[N-],0.439
8,COc1ccc([Si](C)(C)[C@H]2[C@H](CCn3cc([C@H](O)c4ccccc4)nn3)O[C@@]3(C(=O)N(C)c4c(Br)cc(C)cc43)[C@@H]2C)cc1,0.182
9,CC1(C)OC[C@@]23C=C(Br)[C@@H](C[C@H]12)[C@@]1(CO1)C3=O,0.467

# Target: Concanavalin-A (Canavalia ensiformis) (UniProt P02866)
# Sequence (P02866 whole entry, looked up): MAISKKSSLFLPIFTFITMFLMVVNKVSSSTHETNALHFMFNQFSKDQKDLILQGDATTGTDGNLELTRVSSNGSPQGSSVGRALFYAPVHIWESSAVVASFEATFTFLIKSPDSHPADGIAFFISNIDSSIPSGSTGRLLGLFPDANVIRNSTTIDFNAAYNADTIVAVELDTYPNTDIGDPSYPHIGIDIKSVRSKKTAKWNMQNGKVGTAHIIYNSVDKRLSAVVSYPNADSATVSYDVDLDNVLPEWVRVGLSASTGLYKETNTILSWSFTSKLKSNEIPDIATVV
# Experiment: compounds binding concanavalin A lectin – biochemical, small-molecule microarray, Alexa647 label, 635 nm, artefact control for SMM control protein annotation, primary screen (AID 1127);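 note: z combines 667 nm emission intensity with signal-to-noise across three replicate slides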
# Settings: ConA-A647 binding fluorescence, higher = more signal
row,SMILES,composite z-score
1,CCN(CC)c1ccc(N2CC=CC34O[C@@H]5C=CCOC(=O)[C@@H]5[C@H]3C(=O)N(CCO)[C@@H]4C2=O)cc1 (some centres undefined),-1.14
2,CCOC(=O)C1=CC[C@@H](c2ccccc2)N(S(=O)(=O)C[Si](C)(C)C)[C@H]1c1ccccc1,1.02
3,CN(C)CCCC[C@@H]1NC(=O)[C@@H]2C[C@H](C(=O)NCc3ccc(F)cc3)[C@H](c3ccc(O)cc3)N2C1=O,0.911
4,C=CCOC(=O)[C@H]1[C@@H]2C(=O)O[C@@H](c3ccccc3)[C@@H](c3ccccc3)N2[C@@H](c2ccc(OCCOC(=O)[C@@H]3C[C@@H]4C(=O)N[C@@H](CC(C)C)C(=O)N4[C@@H]3c3ccc(O)cc3)cc2)[C@]12C(=O)Nc1ccc(I)cc12,1.13
5,COCCCNC(=O)[C@@H]1c2ccccc2C(=O)N(C2CCCCC2)[C@H]1c1ccc(CO)cc1,-0.247
6,CN(C)CCCC[C@@H]1NC(=O)[C@H]2C[C@@H](C(=O)NCc3ccc(F)cc3)[C@@H](c3ccc(O)cc3)N2C1=O,1.15
7,COc1ccc(C#Cc2ccc3c(c2)[C@]2(C(=O)N3)[C@H](C(=O)Nc3nc4ccccc4s3)[C@H]3C(=O)O[C@H](c4ccccc4)[C@H](c4ccccc4)N3[C@@H]2c2ccc(OCCO)cc2)cc1,1.17
8,C=CCC(OC(C)=O)[C@@H]1[C@@H](N(Cc2ccc(-c3cccc(C(F)(F)F)c3)o2)C(=O)c2cccc3ccccc23)c2cc(OCCCO)ccc2N1C(=O)c1ccc2ccccc2n1 (some centres undefined),-0.18
9,C[N+](C)(C)CCCC[C@@H]1NC(=O)[C@H]2C[C@@H](C(=O)NCCCCCNC(=O)CS)[C@@H](c3ccc(O)cc3)N2C1=O,0.997
10,C=CCC(OC(C)=O)[C@@H]1[C@@H](N(Cc2cccc3ccccc23)C(=O)c2cccc3ccccc23)c2cc(OCCCO)ccc2N1C(=O)Cc1ccc2ccccc2c1 (some centres undefined),-0.508
11,COc1ccc(C(O)C2C=CC3C(=O)N(C)C(=O)C3N2Nc2ccc([N+](=O)[O-])cc2[N+](=O)[O-])cc1OCc1ccccc1 (centres undefined),0.892
12,COCCOC(=O)N1C(=O)[C@@]2(c3cc(C#CCC(C(=O)OC)C(=O)OC)ccc31)[C@H](C(=O)N1CCc3cc(OC)c(OC)cc3C1)[C@H]1C(=O)O[C@H](c3ccccc3)[C@H](c3ccccc3)N1[C@@H]2c1ccc(O)cc1,0.919
13,C=CCNC(=O)[C@@H]1[C@H]2C(=O)O[C@H](c3ccccc3)[C@H](c3ccccc3)N2[C@H](c2ccc(O)cc2)[C@@]12C(=O)Nc1ccc(C#CC3(O)CCCCCC3)cc12,-0.197
14,COCCOC(=O)N1C(=O)[C@@]2(c3ccccc31)[C@H](C(=O)N1CCCCCCC1)[C@H]1C(=O)O[C@H](c3ccccc3)[C@H](c3ccccc3)N1[C@@H]2c1ccc(O)cc1,1.03
15,N#Cc1ccc(C(O)C2C=CC3C(=O)NC(=O)C3N2Nc2ccccn2)cc1 (centres undefined),0.468
16,CC(C)C[C@H]1NC(=O)[C@@]23C(=O)N[C@@H](Cc4ccccc4)C2[C@H](C)[C@@]2(C)O[C@H]2C3/C=C/C/C=C\CNC(=O)[C@@H]2CCCN2C1=O (some centres undefined),0.276
17,CCCC[C@@H]1C[C@H]1[C@@H](NC(=O)Cc1ccccc1)c1ccc(Cl)cc1,1.16
18,NC(=O)N1C(=O)C2C(C1=O)C1C=C(CCCO)C2C(c2ccc(CN3CCCC3)cc2)N1Cc1cccc(OC(F)(F)F)c1 (centres undefined),-0.171

row,SMILES,composite z-score
1,CCOC(=O)C[C@H]1[C@H](OC(=O)c2ccc(C(=O)c3ccccc3)cc2)[C@@H](NC(=O)c2ccc3ccccc3c2)c2cc(OCCCO)ccc2N1C(=O)c1ccc2ccccc2n1,0.707
2,O=C1NC(=O)C2C1C=CC(C(O)c1ccc(F)cc1)N2Nc1ccccn1 (centres undefined),0.356
3,COc1ccc([Si](C)(C)[C@H]2[C@H](CC(=O)N3Cc4ccccc4C[C@H]3CO)O[C@@]3(C(=O)N(Cc4cccc(N5C(=O)c6cccc7cccc5c67)c4)c4ccccc43)[C@@H]2C)cc1,0.872
4,COC(=O)[C@@]1(Cc2ccccc2)[C@@H]2[C@@H](CC(=O)[C@H]2CC(=O)C(=O)N(C)C)CN1C(=O)c1ccccc1,0.596
5,COC(=O)[C@]1(CO)N=C(c2ccc(OCCCO)cc2)O[C@@H]1c1ccccc1CN=[N+]=[N-],0.257
6,CC(C)CNC(=O)[C@@H]1c2ccccc2C(=O)N(C(C)C)[C@H]1c1ccc(CO)cc1,-1.56
7,Cc1c(NC(=O)/C(C#N)=C/c2ccc(Cl)cc2)c(=O)n(-c2ccccc2)n1C,0.736
8,O=C1c2ccccc2[C@](Cc2ccccc2I)(C(=O)O)[C@H](c2ccc(CO)cc2)N1Cc1ccccc1,1.02
9,CCC[C@@H]1C=C(C(=O)OCC)[C@H](c2ccccc2)N1S(=O)(=O)c1ccc(C)cc1,1.11
10,COCCOC(=O)N1C(=O)[C@@]2(c3cc(C#CCC(C(=O)OC)C(=O)OC)ccc31)[C@H](c1ccc(OCCO)cc1)N1[C@H](c3ccccc3)[C@H](c3ccccc3)OC(=O)[C@H]1[C@@H]2C(=O)N1CCCCCCC1,1.1
11,CCOC(=O)C[C@H]1[C@H](OC(=O)c2ccc(-c3ccccc3)cc2)[C@@H](NC(=O)CC(C)C)c2cc(OCCCO)ccc2N1C(=O)Cc1ccc(OC)cc1,-0.286
12,COCCOC(=O)N1C(=O)[C@@]2(c3cc(C#CCC(C(=O)OC)C(=O)OC)ccc31)[C@H](C(N)=O)[C@H]1C(=O)O[C@H](c3ccccc3)[C@H](c3ccccc3)N1[C@@H]2c1ccc(OCCO)cc1,1.07
13,C=CCC(OC(C)=O)[C@@H]1[C@@H](N(Cc2ccc(-c3cccc(C(F)(F)F)c3)o2)C(=O)c2cccc3ccccc23)c2cc(OCCCO)ccc2N1C(=O)c1ccc2ccccc2c1 (some centres undefined),-0.0957
14,COC(=O)[C@@]1(Cc2ccccc2)[C@H]2c3cc(C(=O)N4CCCC4)n(Cc4ccc(C(F)(F)F)nc4)c3C[C@H]2CN1C(=O)c1ccccc1,1.16
15,C=CC[C@@]1(C(=O)O)N=C(c2ccc(OCCCO)cc2)O[C@@H]1c1ccccc1CN=[N+]=[N-],1.05
16,COc1ccc([Si](C)(C)[C@H]2[C@H](CCn3cc([C@H](O)c4ccccc4)nn3)O[C@@]3(C(=O)N(C)c4c(Br)cc(C)cc43)[C@@H]2C)cc1,0.005
17,CC1(C)OC[C@@]23C=C(Br)[C@@H](C[C@H]12)[C@@]1(CO1)C3=O,0.262
